Assay outcomes (PubChem BioAssay)
Sampled rows, rich in hits. Any-hit rate of the full collection: about 18%.
TDP1 cell CPT = qHTS for Inhibitors of human tyrosyl-DNA phosphodiesterase 1 (TDP1): qHTS in cells in presence of CPT; chicken DT40 Tdp1-/-;hTDP1 cells + 20 nM CPT, ATP luminescence, 48 h; Potency, µM (top dose mostly 46.2 µM), inactives show top-dose activity change, negative = growth inhibition, most hits filed as inhibitors; hit rate 12% among 420,000; AID 686979, 2013; further: potency means the concentration at half of the fitted maximal effect; nearly all actives have a fitted effect of over 55% in size
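Cell growth measured by CellTiter-Glo luminescence after a minimum 48 h, 37 C compound exposure with 20 nM CPT in Tdp1-knockout DT40 cells stably expressing hTDP1, seeded 400/well; qHTS titration format.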
DT40 TDP1 no CPT = qHTS for Inhibitors of human tyrosyl-DNA phosphodiesterase 1 (TDP1): qHTS in cells in absence of CPT. hit rate 15% among 420,000. Potency, µM (top dose mostly 46.2 µM), for inactives: at the top dose activity change, negative = growth inhibition, usual class: inhibitors. DT40 Tdp1-/- hTDP1 cells, no CPT, ATP luminescence, 48 h. AID 686978, 2013; further: potency means the concentration at half of the fitted maximal effect; nearly all actives have a fitted effect of over 55% in size
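Chicken DT40 Tdp1-/- cells complemented with human TDP1, screened without camptothecin (DMSO vehicle only), 400 cells/well. Compounds pin-transferred, cells incubated at 37 °C for at least 48 hr. Growth read as ATP-dependent luminescence (CellTiter-Glo, 30 min at RT).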
LDHA block = qHTS assay for inhibitors of human lactate dehydrogenase | AID 1347041, 2019 | purified LDHA, NADH/diaphorase-resazurin fluorescence; stronger effect = lower value | L-lactate dehydrogenase A chain (Homo sapiens), P00338 | hit rate 0.15% among 480,000 | activity change, % (values are at about 110 or 230 µM); in the data active means activity change below about -30%; inconclusive means mostly about -25% to -30%;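 further: plate controls were DMSO wells for no effect and wells without enzyme for full effect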
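Resorufin fluorescence (ex540/em590), read at 0 and 20 min after diaphorase/resazurin addition, reports the NADH left after a 5 min room-temperature reaction of 2 nM human LDH5 with 0.06 mM NADH and 0.2 mM pyruvate.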
Gal4-VP16 FLuc = VP16 counterscreen qHTS for inhibitors of ROR gamma transcriptional activity | Drosophila S2 Gal4-VP16 UAS-luciferase, luminescence, 20 h | Potency, µM (doses to about 53.6 µM), inactives show at the highest dose activity, negative = inhibition, usual class: inhibitors | hit rate 3.5% among 310,000 | AID 2546, 2010;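 further: Gal4-VP16 expression switched on by copper sulfate through the metallothionein promoter; potency means the concentration at half of the fitted maximal effect; nearly all actives have a fitted effect of over 50% in size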
IL-1B inflam inh = qHTS for Inhibitors of Inflammasome Signaling: IL-1-beta AlphaLISA Primary Screen | THP-1 LPS/ATP IL-1B secretion, AlphaLISA, 16 h; stronger effect = lower value | activity change, % at 57.5 µM | hit rate 4.7% among 360,000 | AID 743279, 2014; in the data active means activity change below about -50%; inconclusive means mostly about -30% to -49%
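Secreted IL-1B measured by AlphaLISA bead assay after 16 h compound exposure of THP-1 cells; compounds (final up to 57.5 uM) added 1 h before LPS (250 ng/mL) and ATP (1.25 mM) stimulation; lower signal means less secretion.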
RORg inh = qHTS for inhibitors of ROR gamma transcriptional activity; Nuclear receptor ROR-gamma (Mus musculus), P51450; Drosophila S2 Gal4-RORgamma UAS-luciferase reporter, 20 h; Potency, µM (top dose mostly 53.6 µM), for inactives: at the highest dose activity change, negative = inhibition, actives largely listed as inhibitors; hit rate 5.4% among 310,000; AID 2551, 2010; further: potency means the concentration at half of the fitted maximal effect; nearly all actives have a fitted effect of over 60% in size
Target sequence (P51450 whole entry, looked up, the tested form may be a part): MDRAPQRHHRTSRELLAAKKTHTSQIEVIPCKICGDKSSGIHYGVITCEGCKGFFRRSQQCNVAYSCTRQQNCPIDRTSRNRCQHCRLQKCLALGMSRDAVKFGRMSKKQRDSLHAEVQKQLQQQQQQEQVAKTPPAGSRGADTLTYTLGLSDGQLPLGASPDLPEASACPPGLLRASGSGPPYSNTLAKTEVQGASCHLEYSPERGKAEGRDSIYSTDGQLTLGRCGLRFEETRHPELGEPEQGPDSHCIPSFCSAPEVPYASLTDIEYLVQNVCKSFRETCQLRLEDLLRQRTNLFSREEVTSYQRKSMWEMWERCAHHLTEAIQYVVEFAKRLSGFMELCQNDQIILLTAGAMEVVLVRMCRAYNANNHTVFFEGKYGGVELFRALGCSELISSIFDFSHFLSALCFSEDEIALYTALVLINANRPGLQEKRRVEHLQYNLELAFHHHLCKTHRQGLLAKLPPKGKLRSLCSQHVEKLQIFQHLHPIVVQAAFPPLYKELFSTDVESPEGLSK
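Using a luciferase readout, inhibitors were identified by reduced reporter activity in Drosophila cells coexpressing a copper-inducible Gal4–ROR gamma fusion and UAS-driven Photinus luciferase, incubated 20 hr after 700 uM copper sulfate.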
Starred values were filed as active, the others as inactive; ? = inconclusive; . = not tested or not shown. Unless noted, the call rests on the fitted dose curve; in most records, active means well fitted curve in the direction sought with a large enough effect; inconclusive means small, poorly fitted or top-dose-only effect, or another doubt; inactive means no such curve, though single readings can be large; an effect the other way counts as inactive or inconclusive. Unless noted, on the % scale 0 is the no-effect control and ±100 the full control effect.

SMILES	TDP1 cell CPT	DT40 TDP1 no CPT	LDHA block	Gal4-VP16 FLuc	IL-1B inflam inh	RORg inh
CCOc1cc(C(=O)Oc2ccccc2OC)cc(Br)c1OC	.	.	-6	.	.	.
CCc1noc(-c2ccc(N3CCC(C)CC3)c([N+](=O)[O-])c2)n1	18µM*	?	-2	.	.	.
CC(=O)O[C@H]1[C@@H](O)[C@H](O)[C@H](Oc2c(O)c(C)c3c4c2[C@@H](C)CC[C@@H]4[C@@H](C)C[C@H]3C=C(C)C)O[C@H]1C	?	18µM*	1	.	-3	.
Cc1cc(C2CCCN2S(=O)(=O)c2cc(C)c(C)cc2C)on1 (stereo not drawn)	.	.	0	.	.	.
CC(C)CNC(=O)c1c(-c2ccccc2)c(-c2ccccc2)nn(C)c1=O	?	?	-3	.	.	.
CC(=O)Oc1ccc(C)cc1-n1nc2ccccc2n1	-21%	-8%	-14	-17%	10	-39%
CCOc1cc2sc(N3CCC(C(=O)Nc4ccc(C)cc4C)CC3)nc2cc1Br	7.3µM*	21µM*	-2	.	.	.
Clc1ccc(Nc2nc(N3CCOCC3)nc(N3CCOCC3)n2)cc1Cl	?	9.2µM*	-3	-4%	-28	10%
O=C(CSc1n[nH]c(-c2ccccc2F)n1)Nc1ccc(N2CCCCCC2)cc1	.	.	21	.	.	.
CCOC(=O)c1cn(Cc2ccccc2)c(C(=O)OC(C)(C)C)c1O	23µM*	-11%	5	.	-2	.
COc1cccc(Cn2cnc3c(sc4nc(C)cc(C)c43)c2=O)c1	-11%	-19%	-2	3%	5	-1%
COc1cccc(C(=O)NCCNC(=O)c2cn(C)c3ccccc23)c1	.	.	-3	.	.	.
COc1ccc(Cl)c(-c2cc(C(=O)NCc3ccc(C(F)(F)F)cc3)[nH]n2)c1	16µM*	?	-4	.	-28	.
CCCN(CCC)C(=O)C1CCC(CNS(=O)(=O)c2cccc3nsnc23)CC1 (stereo not drawn)	?	?	-1	2%	-5	-8%
NCc1ccc2cc[nH]c2c1	.	.	6	.	.	.
Cc1ccnc(NC(=S)NC(=O)/C=C/c2ccco2)c1	10µM*	9.2µM*	1	1.8µM*	44	7.1µM*
Cc1ccc(-c2csc(-c3ccc(O)cc3)n2)cc1	.	.	-20	.	.	.
Cc1cc(OCCn2cc(C(=O)C(F)(F)F)c3ccccc32)ccc1Cl	.	.	7	.	.	.
O=C(O)CCCC(=O)Nc1ccc2c(c1)oc1ccccc12	2%	21%	-5	?	53	11µM*
COc1cc(OC)c(OC)cc1/C=C/c1nc2cc3ccccc3cc2c(=O)n1-c1ccc(Cl)cc1	13µM*	16µM*	-10	.	.	.
CCC(C)C(=O)NCC(OC)c1ccccc1 (stereo not drawn)	.	.	8	.	.	.
O=C(Cc1coc2ccc3ccccc3c12)Nc1nccs1	15µM*	?	1	?	26	14%
COc1cc2ccccc2cc1C(=O)Nc1ccc(O)cc1	-30%	?	8	-26%	0	22%
Cc1ccc(-c2ccc(CCC(=O)Nc3nnc(C)s3)o2)cc1	.	.	-18	.	.	.
O=C1C(c2ccc(C(F)(F)F)cc2)=C(Nc2ccc(Cl)cc2)c2ccccc21	16µM*	12µM*	-3	.	.	.
SMILES	TDP1 cell CPT	DT40 TDP1 no CPT	LDHA block	Gal4-VP16 FLuc	IL-1B inflam inh	RORg inh
Cc1ccc(-c2nc3ncccc3o2)cc1NC(=O)c1ccc([N+](=O)[O-])o1	15µM*	16µM*	-5	-25%	-97*	-35%
Cc1cccc2[nH]cc(C(=O)/C(C#N)=C\c3ccccc3F)c12	.	.	7	.	.	.
COc1cc2[nH]c(=O)n(CCC(=O)N3CCN(c4cccc(C)c4C)CC3)c(=O)c2cc1OC	23µM*	?	0	1%	34	12%
O=C1/C(=C/c2ccc([N+](=O)[O-])cc2)C=C(c2ccccc2)N1c1ccc(O)cc1	5.2µM*	2.9µM*	0	-2%	-99*	26%
CCOC(=O)c1ccc(Nc2nnc(C)c3ccccc23)cc1	-12%	16µM*	-8	0%	-26	29%
CCOc1cc(OCC)nc(S(C)(=O)=O)n1	21µM*	15µM*	-9	-3%	0	-38%
Cc1cc(-c2ccc(N=Cc3sccc3C)c(C)c2)ccc1N=Cc1sccc1C	.	.	4	.	.	.
CCOC(=O)CNS(=O)(=O)c1cc(-c2nnc(Nc3ccc4c(c3)OCO4)c3ccccc23)ccc1C	?	?	-3	-15%	-102*	?
C=C(C)CNC(=S)N/N=C(\C)c1ccc(Cl)s1	?	16µM*	-4	2.8µM*	18	0.89µM*
COc1ccc(CN(C)C(=O)c2ccc(NS(=O)(=O)c3ccc(F)cc3)cc2)c(OC)c1	-24%	-1%	-5	-1%	-4	31%
c1ccc(Cn2c(-c3ccccc3)nc3nc4ccccc4nc32)cc1	21µM*	23µM*	-5	3%	-2	-12%
O=C(COc1ccccc1F)Nc1ccc2c(=O)c3cccc(F)c3oc2c1	.	.	-3	.	.	.
CCOc1cc(-c2c(C#N)c(N)nc3c2CCc2ccccc2-3)ccc1O	18µM*	15µM*	-3	-29%	-17	42%
Cc1ccc(-n2ncc3c(N4CCCCCC4)ncnc32)cc1Cl	-28%	-12%	-2	.	.	.
CCN(C1CCCCC1)S(=O)(=O)c1ccc(OC)c(C)c1	15µM*	16µM*	-3	6%	19	-36%
COc1ccc(COCC(O)CN(C)Cc2ccc(OC)c(OC)c2)cc1OC (stereo not drawn)	.	.	-1	.	.	.
Cc1cc2ccccc2c(=O)n1CC(=O)N1CCN(c2cccc(Cl)c2)CC1	-1%	-25%	-11	4%	-3	-20%
